Reference: PubChem BioAssay (NCATS)
Inconclusive results are not listed. Active and inactive are the calls of the source. Calls come from the whole dose curve; as a rule, active = well fitted inhibition curve with a large enough effect; inconclusive = small, poorly fitted or top-dose-only effect; inactive = no such curve, though single readings can be large or run the other way.

Test: HTS Assay for Allosteric Antagonists of the Human D2 Dopamine Receptor: Hit Validation in HTRF (AID 624455);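 note: stable D1 dopamine receptor cell line scored for blocking the D1 response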
Details: Cells stably expressing D1 dopamine receptor, inhibition mode; series mostly up to 46.1 µM
Description: Dopamine receptors (DARs) are involved in the etiology and/or therapy of a number of neuropsychiatric and endocrine disorders. For instance, all receptor-based antiparkinsonian drugs work via stimulating the D2 DAR subtype whereas all FDA-approved antipsychotic agents are antagonists of this receptor. […] There are three different types of allosteric modulators that we are seeking, two of which will stimulate or augment receptor signaling, allosteric agonists and potentiators, while the third, allosteric antagonists, will attenuate receptor signaling. The present primary screening assay measures compound antagonism after an EC80 addition of dopamine by tracking calcium flux in a […], inducible Hek293 Trex D2 cell line. This assay measures activity of the hits in the D1 HTRF assay.
NIH Chemical Genomics Center [NCGC]
NIH Molecular Libraries Probe Centers Network [MLPCN]
Assay Submitter (PI): David Sibley
Cells stably expressing the D1 dopamine receptor will be run in an HTRF assay and compounds will be examined for the ability to inhibit the D1 mediated response.

SMILES	outcome
COc1ccc(Cl)cc1C(=O)NCCc1ccc(S(=O)(=O)NC(=O)NC2CCCCC2)cc1	inactive
CC(C)(C(=O)O)c1ccc(C(O)CCCN2CCC(C(O)(c3ccccc3)c3ccccc3)CC2)cc1 (stereo not given)	inactive
CCCn1cnc2c1c(=O)n(CCCCC(C)=O)c(=O)n2C	inactive
N=c1c[n+](N2CCOCC2)[n-]o1	inactive
CN(C)CC[C@@H](c1ccc(Cl)cc1)c1ccccn1	inactive
Nc1ncnc2c1ncn2[C@@H]1O[C@H](CO)[C@@H](O)[C@H]1O	inactive
OCCN1CCN(CCCN2c3ccccc3Sc3ccc(Cl)cc32)CC1	inactive
CC[C@H]1CN2CCc3cc(OC)c(OC)cc3[C@@H]2C[C@@H]1C[C@H]1NCCc2cc(OC)c(OC)cc21	inactive
CN(C)CCC=C1c2ccccc2CCc2ccccc21	inactive
CCN(CC)CCNC(=O)c1cc(Cl)c(N)cc1OC	inactive
NC1CCN(c2cccc(Cl)n2)CC1	inactive
Nc1cc(=O)[nH]c(N)n1	inactive
CC(C)(C)c1onc(OCP(=O)(O)O)c1CC(N)C(=O)O (stereo not given)	inactive
COC(=O)C1=C(C)NC(C)=C(C(=O)OC)C1c1ccccc1[N+](=O)[O-]	inactive
CSc1ccc2c(c1)C(N1CCN(C)CC1)Cc1ccccc1S2 (stereo not given)	inactive
CCCCCCCCCCCCCCCC(=O)NCCO	inactive
CNCCC(Oc1ccc(C(F)(F)F)cc1)c1ccccc1 (stereo not given)	inactive
CN1CCN(C2Cc3ccccc3Sc3ccc(Cl)cc32)CC1 (stereo not given)	inactive
NC(N)=NCCC[C@H](N)C(=O)O	inactive
CC(C)C(=O)c1c(C(C)C)nn2ccccc12	inactive

SMILES	outcome
CC(=O)OCC(=O)[C@@]1(O)CC[C@H]2[C@@H]3CCC4=CC(=O)CC[C@]4(C)[C@H]3C(=O)C[C@@]21C	inactive
OCc1cc(C(O)CNCCCCCCOCCCCc2ccccc2)ccc1O (stereo not given)	inactive
O=C1N=C(O)CN1/N=C/c1ccc(-c2ccc([N+](=O)[O-])cc2)o1	inactive
NC(=O)c1ncn([C@@H]2O[C@H](CO)[C@@H](O)[C@H]2O)n1	inactive
CN(C)CCCN1c2ccccc2CCc2ccccc21	inactive
C=Cc1c(C)c2cc3[nH]c(cc4nc(cc5nc(cc1[nH]2)C(C)=C5CCC(=O)O)C(CCC(=O)O)=C4C)c(C)c3C=C	inactive
CC(CN(C)C)CN1c2ccccc2CCc2ccccc21 (stereo not given)	inactive
CNCCCC1c2ccccc2C=Cc2ccccc21	inactive
CCN(CC)C(C)CN1c2ccccc2Sc2ccccc21 (stereo not given)	inactive
CSc1ccc2c(c1)N(CCC1CCCCN1C)c1ccccc1S2 (stereo not given)	inactive
COCCOC(=O)C1=C(C)NC(C)=C(C(=O)OC/C=C/c2ccccc2)C1c1cccc([N+](=O)[O-])c1 (stereo not given)	inactive
CCN(CC)CCOC(=O)C1(C2CCCCC2)CCCCC1	inactive
CC(CN1c2ccccc2Sc2ccccc21)N(C)C (stereo not given)	inactive
CC(C(O)c1ccc(O)cc1)N1CCC(Cc2ccccc2)CC1 (stereo not given)	inactive
CC1=C(CC(=O)O)c2cc(F)ccc2/C1=C\c1ccc(S(C)(=O)=O)cc1	inactive
C#CCN(C)Cc1ccccc1	inactive
Cc1cc(N)c2ccccc2[n+]1CCCCCCCCCC[n+]1c(C)cc(N)c2ccccc21	inactive
C[C@]12CC[C@@H]3c4ccc(O)cc4CC[C@H]3[C@@H]1CCC2=O	inactive
C[C@](N)(Cc1ccc(O)cc1)C(=O)O	inactive
CC1=C(CC(=O)O)c2cc(F)ccc2/C1=C\c1ccc(S(C)=O)cc1 (stereo not given)	inactive
